Here are results for 31 compounds from PubChem BioAssay AID720706 (Broad Institute, 2013).

The structures appear in SMILES notation. In all, about 350,000 compounds went through this assay and about 5,500 (1.6%) were called active.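 Rule for the calls: active = significant combined selectivity score with lowered wild-type GFP, culture density cut under 30%, mutant RFP and density less affected; inactive = any of these conditions unmet.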 For the sample, actives were picked, then their nearest neighbours and some compounds at random.

A short description of the experiment: reduced GFP signal of wild-type E. coli, primary screen, bacterial rRNA inhibitor project, GFP/RFP fluorescence, OD600, single point (AID 720706). To be noted: E. coli WT GFP vs humanized-ribosome RFP mutants, 24 h; GFP signal change (wild-type ribosome): stronger effect = lower value, DMSO median 0, no signal -100; OD600 change: measured here: OD600 growth, DMSO median 0, no signal -100; RFP signal change: measured here: RFP humanized mutant strains, DMSO median 0, no signal -100, concentration not given here.
Regarding `O=C([C@H]1[C@H](CO)[C@H]2Cn3c(ccc(-c4ccccc4)c3=O)[C@@H]1N2Cc1cccnc1)N1CCOCC1`, the GFP signal change (wild-type ribosome) is 5.29% (inactive), the OD600 change was 5.22% and the RFP signal change was found to be 0.504%.

For the compound `CCCc1c(C(=O)O)cnn1-c1ccc(Cl)cc1`, the GFP signal change (wild-type ribosome) is -6.54% (inactive), the OD600 change is -3.54% and the RFP signal change was found to be 0.509%.

Take `O=C1NCCOCc2cn(nn2)CC[C@@H]1Cc1ccccc1`: the GFP signal change (wild-type ribosome) is 4.08% (inactive), the OD600 change is 6.55% and the RFP signal change is -0.105%.

As for `CCC(=O)N1C[C@@H](C)[C@H](OC)CN(C)C(=O)c2ccc(NC(=O)c3cc(C)on3)cc2OC[C@H]1C`, the GFP signal change (wild-type ribosome) was 0.768% (inactive), the OD600 change amounted to 1.75% and the RFP signal change is -1.23%.

For `O=C(COc1ccc(Cl)cc1)NC(=S)Nc1ccccc1N1CCOCC1`, the GFP signal change (wild-type ribosome) is -9.68% (inactive), the OD600 change came to -9.44% and the RFP signal change amounted to -2.65%.

Take `OC[C@@H]1CN(Cc2cccs2)C[C@H](n2cnc3c(NC4CCCC4)ncnc32)O1`: the GFP signal change (wild-type ribosome) was -2.42% (inactive), the OD600 change was -4.54% and the RFP signal change is 4.82%.

Regarding `Cc1cc(Nc2ccc(Br)cc2)nc2ccccc12`, the GFP signal change (wild-type ribosome) is -50.8% (active), the OD600 change was -41% and the RFP signal change amounted to -13.6%.

As to `COc1ccc(CNC(=O)COC(=O)c2ccc(C)c(S(=O)(=O)N3CCOCC3)c2)cc1OC`, the GFP signal change (wild-type ribosome) was -1.36% (inactive), the OD600 change is -0.45% and the RFP signal change turned out to be 4.29%.

For `CO[C@@H]1CN(C)C(=O)c2cc(NC(=O)C3CC3)ccc2OC[C@@H](C)N(C(=O)NC(C)C)C[C@@H]1C`, the GFP signal change (wild-type ribosome) is 2.5% (inactive), the OD600 change is 1.51% and the RFP signal change was -0.768%.

`CCCC#Cc1ccc([C@H]2[C@@H](CO)N3CCCCN(S(=O)(=O)Cc4ccccc4)C[C@H]23)cc1`: the GFP signal change (wild-type ribosome) was -54.1% (inactive), the OD600 change was -75.8% and the RFP signal change was -7.77%.

On to `C[C@H]1CCCCO[C@@H](CN(C)S(=O)(=O)c2ccc(Cl)cc2)[C@@H](C)CN([C@@H](C)CO)C(=O)c2cc(NS(=O)(=O)c3cn(C)cn3)ccc2O1`, for which the GFP signal change (wild-type ribosome) was -1.49% (inactive), the OD600 change was determined as -13.7% and the RFP signal change stood at 2.11%.

In the case of `CCCCn1c(-c2cccc(C)c2)nc2cc3[nH]c(=O)c(C(C)C)nc3cc21`, the GFP signal change (wild-type ribosome) is -29.5% (inactive), the OD600 change stood at -62% and the RFP signal change is 13.5%.

For `O=C(Nc1ccc(F)cc1)N1CCCC(c2nc3c(nnn3Cc3ccccc3Cl)c(=O)[nH]2)C1` (stereo not given), the GFP signal change (wild-type ribosome) was 5.54% (inactive), the OD600 change is 16.4% and the RFP signal change was 5.16%.

Turning to `CC1CC2=C(CC1/C=N/NC(N)=S)C(C)(C)CCC2` (stereo not given), the GFP signal change (wild-type ribosome) is -18.2% (active), the OD600 change is 0.8% and the RFP signal change is -0.09%.

As to `COCC#Cc1ccc2c(c1)O[C@H](CN(C)C(=O)CC1CC1)[C@@H](C)CN([C@@H](C)CO)S2(=O)=O`, the GFP signal change (wild-type ribosome) is 1.22% (inactive), the OD600 change was 3.88% and the RFP signal change was -1.84%.

With `O=C1CN(Cc2ccccc2)C[C@H]2[C@H](c3ccc(-c4ccccc4)cc3)[C@@H](CO)N12`, the GFP signal change (wild-type ribosome) is 4.87% (inactive), the OD600 change is -18% and the RFP signal change turned out to be 11.1%.

As for `O=C(COC(=O)C1CCCO1)Nc1nc(-c2ccc(F)cc2)cs1` (stereo not given), the GFP signal change (wild-type ribosome) is -5.81% (inactive), the OD600 change came out at -14.9% and the RFP signal change was -1.04%.

As for `CNC[C@H]1OCCCC[C@H](C)Oc2ccc(NS(=O)(=O)c3ccc(Cl)cc3)cc2C(=O)N([C@@H](C)CO)C[C@@H]1C`, the GFP signal change (wild-type ribosome) is 3.9% (inactive), the OD600 change is 3.87% and the RFP signal change worked out at 0.215%.

For the compound `O=S(=O)(c1ccccc1)N1CCc2ccccc21`, the GFP signal change (wild-type ribosome) was 3.46% (inactive), the OD600 change is 1.07% and the RFP signal change is 1.3%.

With `O=C(C1CCOCC1)N1C[C@H]2[C@@H](c3ccccc31)[C@@H](CO)N2Cc1ccccc1`, the GFP signal change (wild-type ribosome) was -1.33% (inactive), the OD600 change is 0.79% and the RFP signal change was found to be -0.998%.

For the compound `COc1ccc(C2=NN(C(=O)c3cccnc3)C(c3ccccc3)C2)cc1` (stereo not given), the GFP signal change (wild-type ribosome) was -23.4% (active), the OD600 change is 3.3% and the RFP signal change is 3.54%.

With `C=CCN(c1ccccc1C(=O)NCC(=O)OCC)S(=O)(=O)c1ccc(C)cc1`, the GFP signal change (wild-type ribosome) was 5.68% (inactive), the OD600 change is -1.3% and the RFP signal change was 1.08%.

Regarding `COc1ccc(/C=C2/CCCc3ccccc3C2=O)cc1`, the GFP signal change (wild-type ribosome) was -37.4% (inactive), the OD600 change was -62.5% and the RFP signal change stood at -10.8%.

Turning to `O=C(C(=O)N1CCC(CNS(=O)(=O)Cc2ccccc2)CC1)c1cc2ccccc2o1`, the GFP signal change (wild-type ribosome) was -14% (active), the OD600 change is -14.9% and the RFP signal change was 2.73%.

As for `O=C(c1cccs1)N(Cc1cc2ccccc2[nH]c1=O)CC1CCCO1` (stereo not given), the GFP signal change (wild-type ribosome) was -0.275% (inactive), the OD600 change is -2.27% and the RFP signal change was -1.32%.

Regarding `O=C(NCc1ccc2c(c1)OCO2)c1sccc1Br`, the GFP signal change (wild-type ribosome) is -28% (active), the OD600 change is -4.74% and the RFP signal change was determined as 4.92%.

`CN(C)CCCNC(=O)C[C@H]1C=C[C@@H](NC(=O)Cc2cccnc2)[C@H](CO)O1`: the GFP signal change (wild-type ribosome) is -1.21% (inactive), the OD600 change was 6.35% and the RFP signal change was -1.98%.

For the compound `C[C@H](CO)N1C[C@H](C)[C@H](CN(C)Cc2ccc3c(c2)OCO3)Oc2c(NS(=O)(=O)c3ccccc3)cccc2C1=O`, the GFP signal change (wild-type ribosome) is -1.49% (inactive), the OD600 change worked out at 3.3% and the RFP signal change was -2.6%.

With `O=C(c1ccncc1)N1CC(=O)N2[C@H](CO)[C@H](c3ccc(-c4ccccc4F)cc3)[C@@H]2C1`, the GFP signal change (wild-type ribosome) is 3.75% (inactive), the OD600 change worked out at -1.79% and the RFP signal change is -0.215%.

On to `CCN(CC)S(=O)(=O)c1cc(C(=O)Nc2cc(S(=O)(=O)N3CCOCC3)ccc2N2CCCC2)ccc1F`, for which the GFP signal change (wild-type ribosome) was -10.4% (inactive), the OD600 change amounted to -14.8% and the RFP signal change was 1.19%.

Regarding `Cc1cc(C)c2cc(CN(Cc3cccs3)Cc3nnnn3CC3CCCO3)c(=O)[nH]c2c1` (stereo not given), the GFP signal change (wild-type ribosome) was -37.2% (active), the OD600 change was -22.2% and the RFP signal change was found to be -2.73%.
